From PubChem BioAssay (NCI) come the findings set out here.

Test systems include SR leukemia; RPMI-8226 leukemia; OVCAR-8 ovarian; OVCAR-5 ovarian; OVCAR-4 ovarian; SK-OV-3 ovarian; IGROV1 ovarian; OVCAR-3 ovarian; HS 578T breast; NCI/ADR-RES ovarian; T-47D breast; BT-549 breast; MDA-MB-435 melanoma; SW-620 colon; MCF7 breast; HCT-116 colon; HCC-2998 colon; KM12 colon.
Test in all cases: NCI-60 one-dose screen, 48 h (100 = growth as untreated, 0 = no growth, -100 = all killed)
Conditions in all cases: 10 µM unless noted

SMILES strings stand for the structures. About 83,000 compounds went through this panel and 20% of them were active in at least one assay; those are over-represented in the sample as a whole.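 The endpoint reported here, percent growth, reads 100 for growth as untreated, 0 for no net growth and -100 for all cells dead.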 A number with no mark means an inactive call. The source made the active and inactive calls. The calls were made as follows: active = growth percent below 10; inactive = the rest.

Take `COc1cc2c(c(OC)c1OC)C(=O)CC(c1cccc(C(=O)Nc3ccccc3Br)c1)O2` (centres undefined): the growth was 64% in the experiment on SR leukemia; 68.7% in the experiment on RPMI-8226 leukemia; 91.8% in the experiment with OVCAR-8 ovarian; 96.5% with OVCAR-5 ovarian; 70.6% in the experiment on OVCAR-4 ovarian; 95.4% in the experiment on SK-OV-3 ovarian. Further, the growth in the experiment with IGROV1 ovarian was 91.6%; with OVCAR-3 ovarian, 97.6%; in the experiment on HS 578T breast, 103%; with NCI/ADR-RES ovarian, 88.8%; in the experiment on T-47D breast it was 55.4%; in the experiment with BT-549 breast it was 78.8%. Moreover, the growth was 83.9% in the experiment on MDA-MB-435 melanoma; 99.3% in the experiment with SW-620 colon; 68.9% with MCF7 breast; 81.5% in the experiment on HCT-116 colon; 95% in the experiment on HCC-2998 colon; 93.5% with KM12 colon.
In the case of `O=C1CCC(C(=O)N/N=C/c2cc(F)ccc2F)N1` (centres undefined), the growth was 109% with SR leukemia; 103% in the experiment on RPMI-8226 leukemia; 101% with OVCAR-8 ovarian; 106% in the experiment with OVCAR-5 ovarian; 97.6% in the experiment on OVCAR-4 ovarian; 108% in the experiment with SK-OV-3 ovarian. For the same compound, the growth was 102% in the experiment on IGROV1 ovarian; 102% with OVCAR-3 ovarian; 99.1% with HS 578T breast; 106% in the experiment on NCI/ADR-RES ovarian; 97.2% in the experiment on T-47D breast; 103% with BT-549 breast. For the same compound, the growth in the experiment with MDA-MB-435 melanoma is 100%; in the experiment with SW-620 colon it was 106%; in the experiment on MCF7 breast, 93.4%; in the experiment with HCT-116 colon, 103%; in the experiment with HCC-2998 colon, 107%; in the experiment on KM12 colon it was 104%.
`Cc1oc(-c2ccc(Cl)cc2)nc1C1=NN(C(=O)c2ccncc2)C(c2ccccc2)C1` (centres undefined): the growth in the experiment with SR leukemia was 101%; in the experiment with RPMI-8226 leukemia it was 80.3%; with OVCAR-8 ovarian, 95.4%; in the experiment on OVCAR-5 ovarian, 105%; with OVCAR-4 ovarian, 85.4%; in the experiment on SK-OV-3 ovarian, 91.9%. Moreover, the growth is 71.3% with IGROV1 ovarian; 92.4% in the experiment with OVCAR-3 ovarian; 87.4% in the experiment with HS 578T breast; 94% in the experiment on NCI/ADR-RES ovarian; 97% in the experiment with T-47D breast; 89.7% in the experiment on BT-549 breast. The growth in the experiment with MDA-MB-435 melanoma is 95.9%; in the experiment on SW-620 colon, 95.2%; with MCF7 breast, 94%; in the experiment on HCT-116 colon it was 93.8%; in the experiment on HCC-2998 colon it was 102%; in the experiment with KM12 colon, 90.6%.
For `CCOC(=O)CC1CSC(N/N=C/c2ccc(F)c(Br)c2)=N1` (centres undefined), the growth in the experiment on SR leukemia is 87.7%; in the experiment with RPMI-8226 leukemia it was 104%; with OVCAR-8 ovarian, 114%; in the experiment with OVCAR-5 ovarian, 95.1%; in the experiment on OVCAR-4 ovarian it was 89.1%; in the experiment on SK-OV-3 ovarian it was 95.3%. The growth is 117% in the experiment with IGROV1 ovarian; 99.3% in the experiment on OVCAR-3 ovarian; 112% in the experiment with HS 578T breast; 103% in the experiment on NCI/ADR-RES ovarian; 93.7% in the experiment with T-47D breast; 110% in the experiment with BT-549 breast. For the same compound, the growth with MDA-MB-435 melanoma was 108%; in the experiment on SW-620 colon it was 102%; with MCF7 breast it was 96.1%; in the experiment on HCT-116 colon it was 88.5%; with HCC-2998 colon it was 105%; with KM12 colon it was 93.2%.
As to `Cc1ccc(-c2csc(NC(=O)CSc3nc(N)cc(N)n3)n2)cc1`, the growth in the experiment on SR leukemia was 42.9%; with RPMI-8226 leukemia, 44%; in the experiment on OVCAR-8 ovarian, 71%; in the experiment with OVCAR-5 ovarian it was 91.2%; in the experiment with OVCAR-4 ovarian, 64%; in the experiment with SK-OV-3 ovarian, 88%. In addition, the growth in the experiment with IGROV1 ovarian is 74.1%; with OVCAR-3 ovarian, 73.2%; with HS 578T breast, 87.6%; in the experiment on NCI/ADR-RES ovarian, 51.8%; in the experiment with T-47D breast it was 19.6%; in the experiment on BT-549 breast, 52.1%. For the same compound, the growth in the experiment on MDA-MB-435 melanoma is 63.2%; in the experiment with SW-620 colon, 93.6%; in the experiment with MCF7 breast, 50.6%; with HCT-116 colon, 41.8%; in the experiment with HCC-2998 colon, 86.8%; in the experiment on KM12 colon it was 77.5%.
For `C#CCOc1ccc2nc(CCl)c(Cl)c(Nc3cccc(C(F)(F)F)c3)c2c1`, the growth with SR leukemia is 17.7%; in the experiment on RPMI-8226 leukemia, 62.7%; in the experiment on OVCAR-8 ovarian, 82.7%; with OVCAR-5 ovarian it was 104%; in the experiment with OVCAR-4 ovarian, 101%; with SK-OV-3 ovarian, 114%. For the same compound, the growth in the experiment with IGROV1 ovarian is 85.1%; in the experiment with OVCAR-3 ovarian, 78.2%; in the experiment with HS 578T breast it was 88.8%; in the experiment with NCI/ADR-RES ovarian, 97.1%; with T-47D breast, 65.9%; in the experiment with BT-549 breast, 60.6%. Moreover, the growth was 84.1% in the experiment with MDA-MB-435 melanoma; 66.4% in the experiment on SW-620 colon; 40.7% in the experiment with MCF7 breast; 64% with HCT-116 colon; 98.3% in the experiment on HCC-2998 colon; 93.6% with KM12 colon.
For the compound `NS(=O)(=O)c1ccc(C(=O)N=Nc2c(O)[nH]c3ccc(Cl)cc23)cc1`, the growth in the experiment on SR leukemia was 95.3%; with RPMI-8226 leukemia, 98.5%; in the experiment with OVCAR-8 ovarian, 95%; with OVCAR-5 ovarian, 110%; in the experiment on OVCAR-4 ovarian it was 99.7%; with SK-OV-3 ovarian, 108%. Moreover, the growth was 98.1% in the experiment with IGROV1 ovarian; 113% in the experiment with OVCAR-3 ovarian; 99.5% with HS 578T breast; 102% in the experiment with NCI/ADR-RES ovarian; 97.2% in the experiment with T-47D breast; 98.8% in the experiment on BT-549 breast. The growth with MDA-MB-435 melanoma is 105%; with SW-620 colon, 100%; in the experiment on MCF7 breast, 89.2%; in the experiment with HCT-116 colon, 99.4%; in the experiment on HCC-2998 colon it was 114%; in the experiment with KM12 colon, 102%.
In the case of `O=C(O)c1cn(C2CC2)c2cc(N3CCN(C(=O)N/N=C/c4cccc5ccccc45)CC3)c(F)cc2c1=O`, the growth with SR leukemia is 88.5%; with RPMI-8226 leukemia, 110%; in the experiment on OVCAR-8 ovarian, 95.3%; in the experiment on OVCAR-5 ovarian, 110%; in the experiment with OVCAR-4 ovarian it was 98.3%; in the experiment on SK-OV-3 ovarian, 87%. In addition, the growth in the experiment on IGROV1 ovarian is 94.5%; with OVCAR-3 ovarian it was 104%; in the experiment with HS 578T breast it was 96.2%; in the experiment on NCI/ADR-RES ovarian, 105%; with T-47D breast, 89.9%; in the experiment with BT-549 breast, 6.18% (active). The growth is 104% in the experiment with MDA-MB-435 melanoma; 109% in the experiment on SW-620 colon; 98.2% with MCF7 breast; 14.8% with HCT-116 colon; 107% with HCC-2998 colon; 101% in the experiment on KM12 colon.
